Results filed as inconclusive are left out. Values without a mark were called inactive. Calls of active or inactive are those of the source. Calls follow the shape of the dose curve; as a rule, active = well fitted curve in the direction sought with a large enough effect in the repeat runs; inconclusive = weak or mixed curves; inactive = no such curve, though single readings can be large; an effect the other way counts as inactive or inconclusive.

Assay [1] in a line: qHTS RealTime-Glo MT Cell Viability Assay in HEK293 cells - 16 hour (AID 1224872). Also: nearly all actives have a fitted effect of over 50% in size. Also: potency is read from the fitted curve at half-maximal effect. In outline:
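Nonlytic real-time viability readout: viable cells convert prosubstrate to NanoLuc substrate, giving luminescence proportional to live cell number. HEK293, 600 cells/well, compound added after 5 h, continuous culture at 37 C.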

A short description of assay [2]: qHTS RealTime-Glo MT Cell Viability Assay in HepG2 cells - 8 hour (AID 1224873). Also: nearly all actives have a fitted effect of over 55% in size. Also: potency is read from the fitted curve at half-maximal effect. The procedure, abridged:
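Real-time viability: cells seeded at 600 per well together with NanoLuc and cell-permeant prosubstrate, compounds added after 5 h incubation. Luminescence tracked at 0, 8, 16, 24, 32 and 40 h of exposure.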

Assay [3] can be described thus: qHTS RealTime-Glo MT Cell Viability Assay in HEK293 cells - 40 hour (AID 1224874). Also: nearly all actives have a fitted effect of over 50% in size. Also: potency is read from the fitted curve at half-maximal effect. Particulars: RealTime-Glo luminescence; max response: stronger effect = lower value. The procedure, abridged:
(§1)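 Viable HEK293 cells reduce a cell-permeant prosubstrate; the product diffuses out and is consumed by NanoLuc in the medium to give light. Compounds went in after a 5 h incubation and plates were read over the treatment course.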

Assay [4] in a line: A CellTox Green Cytotoxicity Assay to monitor cytotoxicity in HEK293 cells - 24 hour (AID 1224875). Also: nearly all actives have a fitted effect of over 45% in size. Also: potency is read from the fitted curve at half-maximal effect. The procedure, abridged:
(§2)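 Fluorescence intensity, read at 0, 8, 16, 24, 32 and 40 h of compound treatment, reflected dye binding to DNA of dead HEK293 cells; compounds (23 nL, DMSO) were added 5 h after plating cells with reagent.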

Assay [5] is described as follows: A CellTox Green Cytotoxicity Assay to monitor cytotoxicity in HepG2 cells - 16 hour (AID 1224876). Also: nearly all actives have a fitted effect of over 45% in size. Also: potency is read from the fitted curve at half-maximal effect. The procedure, abridged: (§3)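 Using 1536-well format, dye-containing HepG2 suspension was seeded, allowed 5 h at 37 C/5% CO2, dosed by pintool with compounds, positive and negative controls, and imaged for fluorescence across 40 h.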
The nature of assay [6]: qHTS RealTime-Glo MT Cell Viability Assay in HepG2 cells - 32 hour (AID 1224877). Also: nearly all actives have a fitted effect of over 55% in size. Also: potency is read from the fitted curve at half-maximal effect. The procedure, abridged: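 Luminescence read-out: viable HepG2 cells reduce a prosubstrate to a NanoLuc substrate, giving a signal proportional to live cell number. Reads taken at 0, 8, 16, 24, 32 and 40 h of compound exposure at 37 C.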
Assay [7] in a line: A CellTox Green Cytotoxicity Assay to monitor cytotoxicity in HepG2 cells - 24 hour (AID 1224878). Also: nearly all actives have a fitted effect of over 45% in size. Also: potency is read from the fitted curve at half-maximal effect. The procedure, abridged:
as §3

The nature of assay [8]: A CellTox Green Cytotoxicity Assay to monitor cytotoxicity in HepG2 cells - 40 hour (AID 1224879). Also: nearly all actives have a fitted effect of over 40% in size. Also: potency is read from the fitted curve at half-maximal effect. The procedure, abridged:
as §3

Assay [9] is described as follows: qHTS RealTime-Glo MT Cell Viability Assay in HEK293 cells - 0 hour (AID 1224880). Also: top concentration of the series differs between compounds; nearly all actives have a fitted effect of over 45% in size. The procedure, abridged: as §1
The nature of assay [10]: A CellTox Green Cytotoxicity Assay to monitor cytotoxicity in HEK293 cells - 40 hour (AID 1224871). Also: nearly all actives have a fitted effect of over 45% in size. Also: potency is read from the fitted curve at half-maximal effect. The procedure, abridged: as §2
% is scaled to controls: 0 for no effect and ±100 for the full control effect.

On to `CCCCCCCCC(CCCCCC)C(=O)O` (centres undefined), for which the Potency entry in assay [1], in [2], in assay [4], in assay [5] and in assay [6] was “inactive” throughout. For the same compound, the max response in assay [3] is -3.96%. The Potency in assay [7] and in assay [8] was 61.6 µM (active) in each case.

Take `CCCCCCCCCI`: the Potency result in [1], in [2], in [4], in [5], in [7] and in assay [8] was “inactive” each time. The Potency result in assay [9] is “inactive”. For the same compound, the max response in assay [3] is -1.11%. The Potency in assay [6] is 35.3 µM (active).

With `CCOC(=O)c1ccc(C#Cc2ccc3c(c2)C(C)(C)CCS3)nc1`, the Potency result in assay [10], in assay [2], in assay [4], in [5], in [6] and in assay [7] was “inactive” each time. For the same compound, in [9], the Potency result is “inactive”. In addition, the Potency in [8] was 0.301 µM (active).

Regarding `CC(C)=CC(=O)C=C(C)C`, the Potency result in assay [1], in [2], in [4], in assay [5], in [6] and in assay [7] was “inactive” each time. The Potency result in assay [8] and in assay [9] was “inactive” throughout. For the same compound, the max response in assay [3] is 9.12%.

As to `CCC1NC(=O)c2cc(S(N)(=O)=O)c(Cl)cc2N1` (centres undefined), the Potency result in [1], in assay [2], in [4], in [5], in assay [6] and in assay [7] was “inactive” throughout. The Potency entry in [8] and in assay [9] was “inactive” throughout. Besides, in assay [3], the max response was 6.45%.

For `O=C(OC(=O)c1ccccc1)c1ccccc1`, the Potency result in assay [1], in assay [2], in [4], in assay [5], in assay [6] and in [7] was “inactive” each time. The Potency result in [8] and in [9] was “inactive” throughout. Besides, in assay [3], the max response is 6.21%.

As to `COc1ccccc1N1CCN(CC(O)COc2cccc3ccccc23)CC1` (centres undefined), the Potency entry in [10], in assay [2], in [4] and in [9] was “inactive” each time. In assay [8], the Potency is 30.1 µM (active).

Regarding `C=Cc1ccc(S(=O)(=O)O)cc1`, the Potency entry in [1], in assay [2] and in [9] was “inactive” in each case. Also, the max response in [3] is -10.1%. Also, the Potency in [7] was 49 µM (active); in assay [8], 54.9 µM (active).

With `CC(C)COCC(CN(Cc1ccccc1)c1ccccc1)N1CCCC1` (centres undefined), the Potency in [1] is 8.49 µM (active); in assay [2], 23.9 µM (active); in assay [3], 10.7 µM (active); in [4], 23.9 µM (active); in assay [5], 21.3 µM (active); in assay [6], 21.3 µM (active). The Potency in [7] was 23.9 µM (active); in assay [8], 19 µM (active).

As to `CN(C(=O)CN(CCO)CC(=O)N(C)C(C)(C)Cc1ccccc1)C(C)(C)Cc1ccccc1`, the Potency in assay [10] is 23.9 µM (active); in assay [3] it was 19 µM (active); in assay [5], 23.9 µM (active); in assay [7], 23.9 µM (active); in assay [8], 23.9 µM (active). Moreover, in [9], the Potency result was “inactive”.

For `CCCCN1CCCC1C(=O)Nc1c(C)cc(C)cc1C` (centres undefined), the results for the Potency in assay [10] and in [4] were 16.9 µM (active) and 15.1 µM (active), respectively. In addition, the Potency result in [2], in assay [6] and in [9] was “inactive” each time.

As for `CC1(C)S[C@@H]2[C@H](NC(=O)C(c3ccccc3)S(=O)(=O)O)C(=O)N2[C@H]1C(=O)O` (some centres undefined), the Potency result in [1], in assay [2], in [4], in [5], in assay [6] and in [7] was “inactive” throughout. The Potency entry in assay [8] and in assay [9] was “inactive” in each case. Also, the max response in assay [3] was 0.0341%.

For the compound `Clc1cc(Cl)nc(Cl)n1`, the Potency entry in assay [10], in [2], in assay [4], in assay [5], in assay [6] and in assay [7] was “inactive” throughout. The Potency result in assay [8] and in [9] was “inactive” throughout.

Take `O=C1CCCCCCCCCCOCCCCO1`: the Potency result in assay [1], in [2], in assay [5], in assay [6], in assay [7] and in assay [8] was “inactive” in each case. Also, the max response in [3] was -14.4%. Besides, the Potency in assay [4] was 49 µM (active).

Turning to `COc1ccccc1N1CCN(CCCCNC(=O)c2ccc(-c3ccc(C(C)=O)cc3)cc2)CC1`, the results for the Potency in [1], in assay [3] and in [8] were 1.9 µM (active), 1.9 µM (active) and 26.8 µM (active), respectively. The Potency result in assay [2], in assay [4], in assay [5], in [6] and in assay [9] was “inactive” in each case.

On to `CN1CCCN=C1COC(=O)C(O)(c1ccccc1)C1CCCCC1` (centres undefined), for which the Potency result in [10], in assay [2], in [4], in assay [5], in [6] and in [7] was “inactive” throughout. Besides, the Potency result in assay [8] and in assay [9] was “inactive” each time.

Consider `CC(C)(O)c1ccc(CNC(=O)c2cccnc2Oc2ccc3nonc3c2)cc1`, for which the Potency entry in assay [10], in assay [2], in [4], in assay [5], in assay [6] and in [7] was “inactive” in each case. Further, the Potency entry in assay [8] and in assay [9] was “inactive” throughout.

Turning to `CC[C@]1(O)C[C@H]2CN(CCc3c([nH]c4ccccc34)[C@@](C(=O)OC)(c3cc4c(cc3OC)N(C=O)[C@H]3[C@@](O)(C(=O)OC)[C@H](OC(C)=O)[C@]5(CC)C=CCN6CC[C@]43[C@@H]65)C2)C1`, the Potency entry in assay [1], in assay [2], in assay [4], in assay [5], in assay [6] and in [7] was “inactive” each time. Moreover, in [9], the Potency result is “inactive”. Further, in assay [3], the Potency was 0.0012 µM (active).

(Values after PubChem BioAssay (Tox21).)
